This note sets out measurements from ChEMBL document CHEMBL2218924, “A broad activity screen in support of a chemogenomic map for kinase signalling research and drug discovery” (Biochem J, 2013).

In assay [1] the target is T1, Ephrin type-B receptor 1 (Homo sapiens) (UniProt P54762).
T1 sequence (whole entry): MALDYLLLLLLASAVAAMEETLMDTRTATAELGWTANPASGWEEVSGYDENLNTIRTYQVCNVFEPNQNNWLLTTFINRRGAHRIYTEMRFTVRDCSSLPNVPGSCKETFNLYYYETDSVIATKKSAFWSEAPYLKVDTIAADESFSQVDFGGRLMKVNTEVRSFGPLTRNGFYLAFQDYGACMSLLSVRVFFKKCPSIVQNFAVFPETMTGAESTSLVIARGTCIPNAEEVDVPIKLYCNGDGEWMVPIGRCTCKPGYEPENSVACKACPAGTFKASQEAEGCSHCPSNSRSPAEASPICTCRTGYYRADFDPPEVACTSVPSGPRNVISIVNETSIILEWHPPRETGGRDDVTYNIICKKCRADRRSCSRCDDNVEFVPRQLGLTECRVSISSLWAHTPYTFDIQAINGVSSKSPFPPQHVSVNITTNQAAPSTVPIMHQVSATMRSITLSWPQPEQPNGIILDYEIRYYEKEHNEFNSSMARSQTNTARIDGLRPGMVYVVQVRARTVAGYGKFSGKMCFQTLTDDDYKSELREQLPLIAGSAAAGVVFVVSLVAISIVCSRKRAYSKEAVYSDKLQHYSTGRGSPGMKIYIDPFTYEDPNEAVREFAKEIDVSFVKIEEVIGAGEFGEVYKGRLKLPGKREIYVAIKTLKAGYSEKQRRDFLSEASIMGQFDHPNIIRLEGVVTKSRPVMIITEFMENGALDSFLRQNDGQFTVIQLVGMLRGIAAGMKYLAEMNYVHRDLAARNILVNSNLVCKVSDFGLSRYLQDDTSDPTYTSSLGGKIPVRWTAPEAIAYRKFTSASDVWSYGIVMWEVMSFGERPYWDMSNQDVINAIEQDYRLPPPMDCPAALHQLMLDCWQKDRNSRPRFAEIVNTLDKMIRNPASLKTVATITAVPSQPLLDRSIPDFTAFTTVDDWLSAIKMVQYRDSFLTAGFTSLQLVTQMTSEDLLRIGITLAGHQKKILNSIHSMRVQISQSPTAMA
The note with it: at 10 µM.

In assay [2] the target is T2, Ephrin type-B receptor 2 (Homo sapiens) (UniProt P29323).
T2 sequence (whole entry): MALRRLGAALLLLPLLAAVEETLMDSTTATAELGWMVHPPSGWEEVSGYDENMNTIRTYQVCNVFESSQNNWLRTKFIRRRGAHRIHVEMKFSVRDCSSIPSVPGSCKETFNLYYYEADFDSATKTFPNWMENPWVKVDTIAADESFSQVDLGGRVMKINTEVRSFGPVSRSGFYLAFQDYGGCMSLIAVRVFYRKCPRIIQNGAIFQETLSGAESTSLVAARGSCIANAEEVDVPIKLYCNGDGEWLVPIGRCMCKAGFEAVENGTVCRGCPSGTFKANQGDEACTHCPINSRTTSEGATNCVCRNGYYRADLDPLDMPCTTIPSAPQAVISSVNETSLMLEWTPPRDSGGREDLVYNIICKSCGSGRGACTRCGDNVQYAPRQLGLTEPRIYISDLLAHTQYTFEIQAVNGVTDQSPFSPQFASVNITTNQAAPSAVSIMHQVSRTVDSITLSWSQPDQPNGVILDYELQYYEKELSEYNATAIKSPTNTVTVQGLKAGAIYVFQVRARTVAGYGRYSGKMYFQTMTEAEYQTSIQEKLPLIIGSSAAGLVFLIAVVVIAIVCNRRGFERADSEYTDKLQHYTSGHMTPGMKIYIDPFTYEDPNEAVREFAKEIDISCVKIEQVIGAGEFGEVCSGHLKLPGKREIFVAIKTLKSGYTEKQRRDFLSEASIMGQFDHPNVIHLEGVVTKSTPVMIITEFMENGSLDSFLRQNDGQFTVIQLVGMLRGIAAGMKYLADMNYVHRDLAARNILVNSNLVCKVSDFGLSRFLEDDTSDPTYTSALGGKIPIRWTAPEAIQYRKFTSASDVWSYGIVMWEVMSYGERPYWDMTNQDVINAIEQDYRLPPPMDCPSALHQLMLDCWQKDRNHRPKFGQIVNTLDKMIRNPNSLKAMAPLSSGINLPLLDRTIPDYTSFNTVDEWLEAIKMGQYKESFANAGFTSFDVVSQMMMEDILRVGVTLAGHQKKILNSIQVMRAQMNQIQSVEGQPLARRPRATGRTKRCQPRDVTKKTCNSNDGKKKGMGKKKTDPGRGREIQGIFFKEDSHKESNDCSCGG
The note with it: at 1 µM.

Assay [3] deals with T2, Ephrin type-B receptor 2 (Homo sapiens). To be noted: at 10 µM.
Assay [4] concerns the target T3, Ephrin type-B receptor 3 (Homo sapiens) (UniProt P54753).
T3 sequence (whole entry): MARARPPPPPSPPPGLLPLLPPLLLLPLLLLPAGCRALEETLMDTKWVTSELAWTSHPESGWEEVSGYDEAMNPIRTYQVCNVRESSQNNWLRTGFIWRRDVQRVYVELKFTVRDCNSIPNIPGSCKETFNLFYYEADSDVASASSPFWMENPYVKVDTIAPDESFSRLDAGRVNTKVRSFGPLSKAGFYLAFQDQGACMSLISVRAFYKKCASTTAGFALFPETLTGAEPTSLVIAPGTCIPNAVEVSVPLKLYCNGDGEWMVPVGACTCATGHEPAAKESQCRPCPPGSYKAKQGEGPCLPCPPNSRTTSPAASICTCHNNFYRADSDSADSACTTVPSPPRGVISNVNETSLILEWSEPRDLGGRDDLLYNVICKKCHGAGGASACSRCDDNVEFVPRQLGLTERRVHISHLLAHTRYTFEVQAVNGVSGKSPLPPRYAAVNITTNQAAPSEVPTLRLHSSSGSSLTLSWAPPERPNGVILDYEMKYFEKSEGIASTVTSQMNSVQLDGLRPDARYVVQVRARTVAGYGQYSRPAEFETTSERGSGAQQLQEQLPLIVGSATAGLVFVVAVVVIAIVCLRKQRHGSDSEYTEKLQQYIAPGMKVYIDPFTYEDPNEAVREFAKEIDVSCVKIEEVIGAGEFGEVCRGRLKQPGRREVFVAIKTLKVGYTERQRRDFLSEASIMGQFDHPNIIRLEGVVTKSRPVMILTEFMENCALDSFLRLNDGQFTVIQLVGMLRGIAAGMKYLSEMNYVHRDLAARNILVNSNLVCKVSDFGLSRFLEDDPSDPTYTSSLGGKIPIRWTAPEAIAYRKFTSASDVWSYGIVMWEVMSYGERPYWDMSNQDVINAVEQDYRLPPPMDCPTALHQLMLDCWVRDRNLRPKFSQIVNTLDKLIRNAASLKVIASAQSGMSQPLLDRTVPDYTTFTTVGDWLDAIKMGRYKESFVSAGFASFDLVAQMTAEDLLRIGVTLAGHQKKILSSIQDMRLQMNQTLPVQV
The note with it: at 1 µM.

Assay [5] has as its target T3, Ephrin type-B receptor 3 (Homo sapiens). To be noted: at 10 µM.
The target of assay [6] is T4, Ephrin type-B receptor 4 (Homo sapiens) (UniProt P54760).
T4 sequence (whole entry): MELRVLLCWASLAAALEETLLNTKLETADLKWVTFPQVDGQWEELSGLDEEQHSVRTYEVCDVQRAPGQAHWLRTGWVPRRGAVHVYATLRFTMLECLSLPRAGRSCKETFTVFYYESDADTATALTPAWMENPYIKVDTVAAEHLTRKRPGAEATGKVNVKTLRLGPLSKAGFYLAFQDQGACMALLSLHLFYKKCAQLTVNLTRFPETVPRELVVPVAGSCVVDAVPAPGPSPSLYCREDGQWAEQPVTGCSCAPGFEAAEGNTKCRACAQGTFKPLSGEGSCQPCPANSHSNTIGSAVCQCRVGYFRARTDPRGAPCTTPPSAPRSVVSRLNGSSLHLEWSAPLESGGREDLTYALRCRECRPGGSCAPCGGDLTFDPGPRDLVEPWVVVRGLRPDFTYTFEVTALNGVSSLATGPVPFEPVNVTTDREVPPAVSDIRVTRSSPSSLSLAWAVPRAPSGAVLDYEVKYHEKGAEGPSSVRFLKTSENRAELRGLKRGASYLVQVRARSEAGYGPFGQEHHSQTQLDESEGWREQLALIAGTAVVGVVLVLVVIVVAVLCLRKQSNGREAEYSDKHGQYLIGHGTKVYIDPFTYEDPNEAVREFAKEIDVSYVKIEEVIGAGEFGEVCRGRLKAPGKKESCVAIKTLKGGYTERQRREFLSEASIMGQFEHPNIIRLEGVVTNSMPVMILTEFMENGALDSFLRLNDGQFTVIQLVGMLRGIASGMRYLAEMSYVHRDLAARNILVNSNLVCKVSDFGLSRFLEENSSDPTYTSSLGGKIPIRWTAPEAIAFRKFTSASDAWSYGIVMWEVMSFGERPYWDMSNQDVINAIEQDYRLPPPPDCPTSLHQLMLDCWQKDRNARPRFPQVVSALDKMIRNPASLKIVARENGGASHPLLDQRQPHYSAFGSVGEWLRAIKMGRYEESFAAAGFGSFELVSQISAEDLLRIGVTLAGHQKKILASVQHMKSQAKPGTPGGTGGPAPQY
The note with it: at 1 µM.

The target in assay [7] is T4, Ephrin type-B receptor 4 (Homo sapiens). To be noted: at 10 µM.
The target in assay [8] is Receptor tyrosine-protein kinase erbB-4 (Homo sapiens) (UniProt Q15303). The note with it: at 1 µM.
Sequence of Receptor tyrosine-protein kinase erbB-4 (Homo sapiens) (Q15303 whole entry): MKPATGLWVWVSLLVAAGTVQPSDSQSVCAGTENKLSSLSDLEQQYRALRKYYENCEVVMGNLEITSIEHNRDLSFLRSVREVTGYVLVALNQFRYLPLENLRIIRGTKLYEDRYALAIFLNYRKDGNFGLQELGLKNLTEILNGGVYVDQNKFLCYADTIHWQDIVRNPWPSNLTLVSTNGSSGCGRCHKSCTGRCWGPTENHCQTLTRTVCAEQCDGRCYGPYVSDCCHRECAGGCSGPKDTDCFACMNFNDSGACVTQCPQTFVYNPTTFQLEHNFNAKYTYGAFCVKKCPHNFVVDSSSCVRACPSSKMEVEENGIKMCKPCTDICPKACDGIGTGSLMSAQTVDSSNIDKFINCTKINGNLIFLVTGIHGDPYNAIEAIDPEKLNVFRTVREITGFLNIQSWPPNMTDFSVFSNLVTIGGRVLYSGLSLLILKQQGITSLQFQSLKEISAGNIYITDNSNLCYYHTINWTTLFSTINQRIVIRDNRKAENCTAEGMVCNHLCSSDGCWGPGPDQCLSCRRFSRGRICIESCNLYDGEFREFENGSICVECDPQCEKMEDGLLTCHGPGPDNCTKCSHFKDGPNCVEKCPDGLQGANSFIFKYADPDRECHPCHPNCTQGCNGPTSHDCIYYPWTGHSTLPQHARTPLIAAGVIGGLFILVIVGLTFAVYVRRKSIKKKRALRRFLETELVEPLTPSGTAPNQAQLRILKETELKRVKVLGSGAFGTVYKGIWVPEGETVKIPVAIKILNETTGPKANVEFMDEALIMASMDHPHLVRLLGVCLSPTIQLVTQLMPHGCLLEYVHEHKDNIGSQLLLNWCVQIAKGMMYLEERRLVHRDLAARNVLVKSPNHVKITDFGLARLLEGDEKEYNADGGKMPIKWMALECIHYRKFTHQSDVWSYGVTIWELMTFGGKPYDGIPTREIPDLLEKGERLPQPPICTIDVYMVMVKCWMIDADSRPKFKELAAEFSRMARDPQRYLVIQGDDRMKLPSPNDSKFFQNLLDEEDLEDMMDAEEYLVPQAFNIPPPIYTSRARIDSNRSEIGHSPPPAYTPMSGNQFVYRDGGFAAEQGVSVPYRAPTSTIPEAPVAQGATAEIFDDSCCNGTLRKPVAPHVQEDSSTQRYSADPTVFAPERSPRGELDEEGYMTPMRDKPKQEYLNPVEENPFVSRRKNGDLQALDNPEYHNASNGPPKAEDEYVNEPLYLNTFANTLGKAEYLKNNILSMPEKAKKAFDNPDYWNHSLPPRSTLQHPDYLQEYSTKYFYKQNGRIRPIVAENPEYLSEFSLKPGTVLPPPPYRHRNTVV
Assay [9] has the same target. To be noted: at 10 µM.
Assay [10] deals with Focal adhesion kinase 1 (Homo sapiens) (UniProt Q05397). The note with it: at 1 µM.
Sequence of Focal adhesion kinase 1 (Homo sapiens) (Q05397 2-1052 limits assumed): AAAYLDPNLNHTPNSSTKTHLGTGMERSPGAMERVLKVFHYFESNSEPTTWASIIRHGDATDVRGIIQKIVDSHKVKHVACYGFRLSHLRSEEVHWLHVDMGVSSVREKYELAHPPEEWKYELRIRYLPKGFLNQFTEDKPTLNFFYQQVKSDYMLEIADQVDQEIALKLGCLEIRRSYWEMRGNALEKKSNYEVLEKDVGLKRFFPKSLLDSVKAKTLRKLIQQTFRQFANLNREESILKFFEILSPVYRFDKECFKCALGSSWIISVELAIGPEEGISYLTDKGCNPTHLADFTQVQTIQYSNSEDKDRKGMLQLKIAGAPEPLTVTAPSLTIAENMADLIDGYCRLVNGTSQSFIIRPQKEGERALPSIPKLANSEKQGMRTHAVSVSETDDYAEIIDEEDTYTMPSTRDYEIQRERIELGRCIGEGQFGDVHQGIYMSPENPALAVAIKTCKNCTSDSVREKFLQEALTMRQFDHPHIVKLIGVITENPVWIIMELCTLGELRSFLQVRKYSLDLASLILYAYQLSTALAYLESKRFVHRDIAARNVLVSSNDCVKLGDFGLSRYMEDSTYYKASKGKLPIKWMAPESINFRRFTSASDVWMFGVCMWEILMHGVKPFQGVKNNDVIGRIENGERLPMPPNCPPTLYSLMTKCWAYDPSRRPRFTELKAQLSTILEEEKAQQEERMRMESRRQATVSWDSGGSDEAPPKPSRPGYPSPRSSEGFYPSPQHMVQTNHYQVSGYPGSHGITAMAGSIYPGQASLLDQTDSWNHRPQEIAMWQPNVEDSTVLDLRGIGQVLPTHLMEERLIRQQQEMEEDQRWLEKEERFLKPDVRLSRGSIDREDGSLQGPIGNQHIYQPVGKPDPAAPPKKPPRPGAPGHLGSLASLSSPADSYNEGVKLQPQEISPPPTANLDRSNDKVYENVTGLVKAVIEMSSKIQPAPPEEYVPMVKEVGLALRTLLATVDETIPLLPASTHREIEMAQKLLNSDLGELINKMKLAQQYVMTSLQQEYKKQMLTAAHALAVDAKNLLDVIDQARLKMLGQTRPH

As a reminder, the residual activity is the signal under treatment as a percentage of the control signal. On to `O=C1NC(=O)/C(=C\c2ccc3nccnc3c2)S1`, for which the residual activity in assay [1] is 96%; in assay [2] it was 98%; in assay [3], 119%; in assay [4] it was 113% (inactive); in assay [5], 104%; in assay [6] it was 95%. In addition, the residual activity in assay [7] came out at 111%; in assay [8] it was 88%; in assay [9], 92%; in assay [10], 90%.
